Here are results for four compounds from PubChem BioAssay AID651956 (Broad Institute, 2012).

Potency and affinity values are given separately. Inconclusive results are not listed. The source made the active and inactive calls.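 The calls were made as follows: active = in every test run, a fitted half-maximal concentration for signal decrease at or below twice the highest tested concentration; inconclusive = runs disagree, flat 30 to 70% decrease, or poor fit; inactive = the rest.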

A short description of the experiment: activation of miR-122 Renilla sensor silencing – cell-based, Huh7 psiCHECK-miR122, Renilla luciferase, cherry-picked, dose response (AID 651956).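 Also: Renilla luciferase from a miR-122 sensor reporter so lower signal means miR-122 activation; 0% = median neutral control wells and -100% = median positive control wells.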 The conditions noted are these: Huh7 psiCHECK-miR122 Renilla luciferase reporter, 48 h; series mostly up to 35 µM; activity change, negative = signal decrease: at the top concentration.
As to `O=C1NC(=O)N(CCC2=CCCCC2)C(=O)/C1=C\c1cccs1`, the “activity change, negative = signal decrease” value is -3.02% (inactive).
In the case of `O=C(c1ccco1)c1cn(Cc2ccccc2Cl)c2ccccc12`, the “activity change, negative = signal decrease” value was 60.4% (inactive).
With `COc1ccc2c(c1)c(CCN)c(C)n2Cc1ccccc1` the figure was -25.7% (inactive).
To `COc1ccc(C2SCC(=O)Nc3c2c(=O)[nH]n3C2CCCCCC2)cc1` (centres undefined) belongs -13% (inactive).
